# Laboratory results from PubChem BioAssay (EPA / NIEHS).
# Calls of active or inactive are those of the source. Rule for the calls: active = hit-call score of the fitted dose curve at least 0.9, where 1 is the maximum; inactive = score below 0.9.
# Experiment: ATG_TA_CIS: Attagene CIS-FACTORIAL HepG2 Assay for human TA Basal Promoter (AID 2282964)
# Settings: HepG2 Attagene CIS-factorial TA basal promoter reporter; actives raise or lower the signal
# Protocol: ATG_CIS is a cell-based, multiplexed-readout assay that uses HepG2, a human liver cell line, with measurements taken at 24 hours after chemical dosing in a 24-well plate.ATG_TA_CIS is one of 52 assay component(s) measured or calculated from the ATG_CIS assay. It is designed to make measurements of mRNA induction, a form of inducible reporter, as detected with fluorescence intensity signals by Reverse transcription polymerase chain reaction (RT-PCR) and Capillary electrophoresis technology.Data from the assay component ATG_TA_CIS was analyzed into 1 assay endpoint. This assay endpoint, ATG_TA_CIS, was analyzed with bidirectional fitting relative to DMSO as the negative control and baseline of activity. Using a type of inducible reporter, measures of mRNA for gain or loss-of-signal activity can be used to understand the background control at the transcription factor-level as they relate to the gene . Furthermore, this assay endpoint can be referred to as a secondary readout, because this assay has produced multiple assay endpoints where this one serves a background control function. To generalize the intended target to other relatable targets, this assay endpoint is annotated to the background measurement intended target family, where the subfamily is internal marker.
# Human liver HepG2 cells are transiently transfected with multiple reporter transcription units (MRTUs) in 6-well plates using FuGene 6 reagent (Roche; 3 ml FuGene/1 mg DNA). The MRTU constructs are regulated by a cis-regulating element (promoter). […] A major difference between the CIS and TRANS system is that in CIS activities of endogenous TFs are measured, whereas the TRANS assay evaluates changes in activities of exogenous, chimeric NR-Gal4 proteins. […] At the end of 24 hour incubation, total RNA was isolated using TriZol reagent (Invitrogen). The isolated RNA is then reverse-transcribed using oligo(dT) primer and Mo-MLV reverse transcriptase (Invitrogen) with DNAse I (Ambion) treatment for 30 min. The one-tenth of the produced cDNA was amplified by PCR using Taq DNA polymerase (Invitrogen) and two reporter sequence-specific primers. The PCR products were fluorescently labeled by primer extension with 6-arboxyfluorescein (6-FAM) 5'-labeled reporter sequence-specific primer (2 min at 95 C, 20 s at 68 C and 10 min at 72 C) and these products were digested with 5U of HpaI (New England Biolabs) for 2h at 37 C. The fragments were purified using Qiaquick PCR columns (Qiagen), analyzed on an ABI 3130xL genetic analyzer (Applied Biosystems) with peak positions identified by using a set of X-rhodamine (ROX)-labeled MapMarker1000 molecular weight standards (BioVentures). The raw capillary electrophoresis data was processed using Attagraph software (Attagene).
SMILES,outcome,AC50
CC(=O)OC/C=C(/C)CCC=C(C)C,inactive,–
CC(=O)OCC=C(C)C,inactive,–
CCC(=O)C1CC(C(C)C)CC=C1C (stereo not given),inactive,–
Nc1ncnc2nc[nH]c12,inactive,–
C=CC(=O)NCOCCCC,inactive,–
C=Cc1cccc(C)c1,inactive,–
CCOc1ccc(NC(N)=O)cc1,inactive,–
O=C(OCCc1ccccc1)c1ccccc1,inactive,–
CC(CC=O)CC(C)(C)C (stereo not given),inactive,–
C=Cc1ccc(OC(C)=O)cc1,inactive,–
O=C1CCCCCCCCCCCN1,inactive,–
COC(=O)C=Cc1ccccc1,inactive,–
CCCC(CC)c1ccccc1 (stereo not given),inactive,–
CC/C=C\C/C=C\C/C=C\CCCCCCCC(=O)OC,inactive,–
CCCCCCOc1ccc(N)cc1,inactive,–
CCN1CCCC1=O,inactive,–
CCCCC(=O)O,inactive,–
Cc1c(Cl)cccc1Cl,inactive,–
COc1cc(C)ccc1O,inactive,–
CCc1occc(=O)c1O,inactive,–

SMILES,outcome,AC50
CCCCCCCOC(=O)c1ccc(O)cc1,inactive,–
CN(C)Cc1cc(CN(C)C)c(O)c(CN(C)C)c1,inactive,–
CCCCOC(=O)CCC(C)=O,inactive,–
CC(C)COC(=O)CC(C(=O)OCC(C)C)S(=O)(=O)O (stereo not given),inactive,–
CN1CCN(C)CC1,inactive,–
CC(=O)CCC=C(C)C,inactive,–
O=C(Nc1ccccc1)c1cc(Cl)ccc1O,inactive,–
CC=C(C)C(C)=O,inactive,–
CCCCCC(=O)OCC,inactive,–
C[Si](C)(C)N[Si](C)(C)C,inactive,–
CC1CC(=O)CC(C)(C)C1 (stereo not given),inactive,–
CC=CC(=O)OCC(C)C,inactive,–
O=C(O)c1ccc2c(c1)C(=O)OC2=O,inactive,–
c1ccc2sc(SSN3CCOCC3)nc2c1,inactive,–
CCCCNS(=O)(=O)c1ccc(C)cc1,inactive,–
CCCCCCCCCCCCCC(=O)OC(C)C,inactive,–
CCCCNS(=O)(=O)c1ccccc1,inactive,–
Cc1c(O)cccc1O,inactive,–
COC(Cc1ccccc1)OC,inactive,–
C/C=C/C=C/CCCCCCCO,–,100 µM (active)
